# Measured values published in PubChem BioAssay (NCATS).
# Results filed as inconclusive are left out. A call without a number means that no potency is given here. Calls of active or inactive are those of the source. The call rests on the fitted dose curve; in most records, active means well fitted curve in the direction sought with a large enough effect; inconclusive means small, poorly fitted or top-dose-only effect, or another doubt; inactive means no such curve, though single readings can be large; an effect the other way counts as inactive or inconclusive.
# Legend:
# [1] = Primary redox qHTS assay for identification of artifact compounds. (AID 1845223); conditions: Amplex Red/HRP redox cycling with DTT, fluorescence; series mostly up to 53.8 µM
# Method in brief: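 Redox-cycling detection via DTT (250 uM final) oxidation coupled to Amplex Red (25 uM)/HRP (250 mU/mL) in HBSS. 15 min preincubation plus 30 min after DTT, room temperature. Ex/Em 525/598 nm; 4-parameter Hill fit against DMSO and 10 uM DA3003.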
# [2] = biological target: Cytochrome P450 3A4 (Homo sapiens) (UniProt P08684); experiment: qHTS for inhibitors of CYP3A4 against the NCATS DSHEA and TCM libraries (AID 1919971); conditions: recombinant CYP3A4 enzyme activity, luminescence qHTS; series mostly up to 18.8 µM; further: potency means the concentration at half of the fitted maximal effect
# Chain of Cytochrome P450 3A4 (Homo sapiens) (P08684 whole entry, looked up): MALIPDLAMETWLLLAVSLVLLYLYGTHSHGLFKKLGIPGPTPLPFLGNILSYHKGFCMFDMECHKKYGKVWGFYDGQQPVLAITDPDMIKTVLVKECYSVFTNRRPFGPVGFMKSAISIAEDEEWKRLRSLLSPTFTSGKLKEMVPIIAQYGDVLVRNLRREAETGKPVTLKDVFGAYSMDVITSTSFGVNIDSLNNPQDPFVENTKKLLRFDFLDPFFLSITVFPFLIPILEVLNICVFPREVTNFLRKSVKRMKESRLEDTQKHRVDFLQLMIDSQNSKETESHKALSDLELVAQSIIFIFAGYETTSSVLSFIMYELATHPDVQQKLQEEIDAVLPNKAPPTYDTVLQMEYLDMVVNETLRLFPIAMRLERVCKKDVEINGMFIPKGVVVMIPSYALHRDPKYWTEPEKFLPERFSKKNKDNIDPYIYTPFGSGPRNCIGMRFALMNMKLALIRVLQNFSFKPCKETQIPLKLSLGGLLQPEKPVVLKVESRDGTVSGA
# Description: (§1) Assay Development and Screening Technology Laboratory (ADST)
# (§2) National Center for Advancing Translational Sciences (NCATS), Rockville, MD
# (§3) National Institute of Health (NIH), Bethesda, Maryland
# (§4) Dietary Supplements and Natural Products have minor oversight of their safety and efficacy. We assembled a collection of Dietary Supplements and Natural Products (DSNP) as well as Traditional Chinese Medicinal (TCM) Plant extracts, which were screened against an in vitro panel of assays, including a liver cytochrome p450 enzyme panel, CAR/PXR signaling pathways, and P-gp transporter assays, to assess their activity. This pipeline facilitated the interrogation of Natural Product-Drug Interaction (NaPDI) through prominent metabolizing pathways. In addition, we compared the activity profiles of the DSNP/TCM substances with those of an approved drug collection. Many of the approved drugs have well-annotated mechanisms of action (MOA) while the MOAs for most of the DSNP and TCM samples remain unknown. […] Overall, we highlight four significant bioactivity profiles (measured by p-values) as examples of this prediction. […] To profile potential P-gp activity, a differential cell viability was measured against two cell lines: a parental KB-3-1 human cervical adenocarcinoma cell line and the drug-resistant subline KB-8-5-11 that overexpresses P-gp. […]
# (§5) 9; Read; Luminescence; ViewLux plate reader. […]
# [3] = biological target: Cytochrome P450 2D6 (Homo sapiens) (UniProt P10635); experiment: qHTS for inhibitors of CYP2D6 against the NCATS DSHEA and TCM libraries (AID 1919972); conditions: CYP2D6 enzymatic inhibition, luminescence qHTS; series mostly up to 34.1 µM
# Chain of Cytochrome P450 2D6 (Homo sapiens) (P10635 whole entry, looked up): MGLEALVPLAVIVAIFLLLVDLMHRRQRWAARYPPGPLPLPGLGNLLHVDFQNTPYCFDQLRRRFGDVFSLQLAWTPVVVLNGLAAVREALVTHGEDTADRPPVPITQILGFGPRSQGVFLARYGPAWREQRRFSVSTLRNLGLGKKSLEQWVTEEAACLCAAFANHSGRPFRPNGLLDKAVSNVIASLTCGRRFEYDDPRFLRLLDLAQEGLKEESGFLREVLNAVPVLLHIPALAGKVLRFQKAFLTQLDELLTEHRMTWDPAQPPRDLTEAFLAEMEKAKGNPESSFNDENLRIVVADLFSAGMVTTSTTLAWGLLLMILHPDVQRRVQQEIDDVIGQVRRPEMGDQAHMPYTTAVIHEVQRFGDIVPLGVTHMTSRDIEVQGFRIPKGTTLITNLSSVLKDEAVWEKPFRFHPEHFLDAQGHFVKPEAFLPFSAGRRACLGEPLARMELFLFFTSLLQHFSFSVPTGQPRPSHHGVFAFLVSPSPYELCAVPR
# Description: as §1, §2, §3, §4, §5
# [4] = biological target: Cytochrome P450 2C9 (Homo sapiens) (UniProt P11712); experiment: qHTS for inhibitors of CYP2C9 against the NCATS DSHEA and TCM libraries (AID 1919973); conditions: recombinant CYP2C9 enzyme activity, luminescence; series mostly up to 18.8 µM; further: potency means the concentration at half of the fitted maximal effect
# Chain of Cytochrome P450 2C9 (Homo sapiens) (P11712 whole entry, looked up, canonical isoform): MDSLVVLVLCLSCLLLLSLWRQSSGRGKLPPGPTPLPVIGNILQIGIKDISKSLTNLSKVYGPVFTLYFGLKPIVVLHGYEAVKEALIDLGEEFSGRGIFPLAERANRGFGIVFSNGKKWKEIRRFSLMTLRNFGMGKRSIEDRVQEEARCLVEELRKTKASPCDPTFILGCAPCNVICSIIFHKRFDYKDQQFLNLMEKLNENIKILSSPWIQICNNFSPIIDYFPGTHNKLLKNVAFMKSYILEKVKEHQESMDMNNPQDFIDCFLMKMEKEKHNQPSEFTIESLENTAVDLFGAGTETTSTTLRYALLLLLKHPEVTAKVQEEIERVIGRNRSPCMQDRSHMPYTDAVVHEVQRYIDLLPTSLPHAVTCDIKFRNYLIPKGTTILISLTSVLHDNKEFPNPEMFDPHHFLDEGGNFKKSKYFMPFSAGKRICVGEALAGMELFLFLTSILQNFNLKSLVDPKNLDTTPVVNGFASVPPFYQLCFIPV
# Method in brief: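 Each CYP isoform and its pro-luciferin substrate, at isoform-specific final concentrations, were preincubated 15 min at RT with substances. NADPH regeneration solution (1x) started a 30-45 min reaction, and P450-Glo luminescence was read.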
# [5] = biological target: Cytochrome P450 2C19 (Homo sapiens) (UniProt P33261); experiment: qHTS for inhibitors of CYP2C19 against the NCATS DSHEA and TCM libraries (AID 1919974); conditions: CYP2C19 enzyme inhibition, luminescence qHTS; series mostly up to 18.8 µM;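 further: luminescence from luciferin released by CYP2C19 oxidation of a pro-luciferin substrate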; further: potency means the concentration at half of the fitted maximal effect
# Chain of Cytochrome P450 2C19 (Homo sapiens) (P33261 whole entry, looked up): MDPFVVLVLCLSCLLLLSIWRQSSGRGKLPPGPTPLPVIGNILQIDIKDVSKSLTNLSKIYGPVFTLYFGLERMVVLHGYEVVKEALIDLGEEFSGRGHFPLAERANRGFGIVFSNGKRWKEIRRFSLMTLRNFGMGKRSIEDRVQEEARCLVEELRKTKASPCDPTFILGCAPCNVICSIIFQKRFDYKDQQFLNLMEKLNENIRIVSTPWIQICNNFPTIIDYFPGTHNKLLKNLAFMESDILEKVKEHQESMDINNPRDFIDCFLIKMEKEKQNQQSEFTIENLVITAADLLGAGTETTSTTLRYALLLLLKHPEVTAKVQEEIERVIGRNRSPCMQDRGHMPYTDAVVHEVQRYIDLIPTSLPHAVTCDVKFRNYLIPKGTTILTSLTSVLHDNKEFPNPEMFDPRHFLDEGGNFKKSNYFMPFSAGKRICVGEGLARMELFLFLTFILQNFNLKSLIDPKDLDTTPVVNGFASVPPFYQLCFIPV
# Description: as §1, §2, §3, §4, §5
# [6] = KB-3-1 P-gp reporter qHTS against the NCATS DSHEA and TCM libraries (AID 1919975); conditions: KB-3-1 parental cells, CellTiter-Glo luminescence viability, 72 h; series mostly up to 26.1 µM
# Method in brief: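 72 h exposure of KB-3-1 cells (DMEM, 10% FBS) to DSHEA/TCM samples, concentration-response; cell viability measured as CellTiter-Glo luminescence after 30 min at room temperature.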
# [7] = biological target: Cytochrome P450 1A2 (Homo sapiens) (UniProt P05177); experiment: qHTS for inhibitors of CYPIA2 against the NCATS DSHEA and TCM libraries (AID 1919976); conditions: recombinant CYP1A2 enzyme activity, luminescence; series mostly up to 20.3 µM; further: potency means the concentration at half of the fitted maximal effect
# Chain of Cytochrome P450 1A2 (Homo sapiens) (P05177 whole entry, looked up): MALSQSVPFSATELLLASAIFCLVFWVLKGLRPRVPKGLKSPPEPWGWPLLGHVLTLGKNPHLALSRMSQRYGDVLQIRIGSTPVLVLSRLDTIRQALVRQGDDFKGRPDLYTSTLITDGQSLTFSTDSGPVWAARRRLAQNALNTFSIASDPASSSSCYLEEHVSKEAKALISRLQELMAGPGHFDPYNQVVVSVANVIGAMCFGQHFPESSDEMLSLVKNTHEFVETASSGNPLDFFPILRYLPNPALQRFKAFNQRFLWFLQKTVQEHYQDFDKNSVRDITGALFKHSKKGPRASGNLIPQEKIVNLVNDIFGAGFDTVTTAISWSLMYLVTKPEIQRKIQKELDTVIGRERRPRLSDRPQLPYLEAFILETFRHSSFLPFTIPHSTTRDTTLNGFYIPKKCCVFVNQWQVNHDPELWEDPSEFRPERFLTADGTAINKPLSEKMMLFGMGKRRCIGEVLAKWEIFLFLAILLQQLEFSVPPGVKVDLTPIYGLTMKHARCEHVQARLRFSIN
# Method in brief: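 Reaction started with 1x NADPH regeneration solution and run 30-45 min, room temperature, protected from light, after compounds sat 15 min with CYP1A2 and pro-luciferin substrate. P450-Glo detection gave luminescence; furafylline served as control.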
# [8] = qHTS Counterscreen for compound interference against the NCATS DSHEA and TCM libraries (AID 1919978); conditions: firefly luciferase detection reagent interference, luminescence
# Method in brief: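 Read-out is luminescence after 30 min at RT with luciferin detection reagent. Before that, compounds (19.5 nM to 39.8 uM final) sat 15 min at RT with 1 uM D-luciferin or 100 mM potassium phosphate buffer. PTC124 served as intraplate control.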
# [9] = Dual reporter qHTS for agonist of Pregnane X Receptor (hPXR) against the NCATS DSHEA and TCM libraries: Fluorescence readout (AID 1920058); conditions: PXR dual reporter cells; series mostly up to 40 µM
# Method in brief: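 Viability readout (CellTiter-Fluor, 405/540 nm, 1 h) from agonist-mode PXR dual reporter in hPXR-Luc HepG2 cells. Substances ~24 h, 37 °C, 5% CO2; rifampicin reference, tetraoctyl ammonium bromide cytotoxic control.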
# [10] = biological target: Nuclear receptor subfamily 1 group I member 2 (Homo sapiens) (UniProt O75469); experiment: Dual reporter qHTS for agonist of Pregnane X Receptor (hPXR) against the NCATS DSHEA and TCM libraries: Luminescence readout (AID 1920059); conditions: hPXR dual reporter cells, luciferase luminescence agonist; series mostly up to 22 µM; further: potency means the concentration at half of the fitted maximal effect
# Chain of Nuclear receptor subfamily 1 group I member 2 (Homo sapiens) (O75469 whole entry, looked up): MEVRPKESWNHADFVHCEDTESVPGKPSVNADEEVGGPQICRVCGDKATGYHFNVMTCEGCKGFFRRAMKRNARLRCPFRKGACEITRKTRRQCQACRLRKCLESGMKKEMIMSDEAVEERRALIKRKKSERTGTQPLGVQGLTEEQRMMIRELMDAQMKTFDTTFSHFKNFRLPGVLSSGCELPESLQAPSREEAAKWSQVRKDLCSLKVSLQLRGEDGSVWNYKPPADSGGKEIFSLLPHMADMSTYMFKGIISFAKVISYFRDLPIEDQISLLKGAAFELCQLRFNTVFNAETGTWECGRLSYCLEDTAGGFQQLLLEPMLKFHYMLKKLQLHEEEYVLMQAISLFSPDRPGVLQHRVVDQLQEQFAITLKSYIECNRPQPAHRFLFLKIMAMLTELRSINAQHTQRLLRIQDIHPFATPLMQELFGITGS
# Method in brief: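 hPXR-Luc HepG2 cells, 2000/well in 5% charcoal-stripped FBS medium, attached 5 h, then exposed 24 h at 37C to compounds. Viability by CellTiter-Fluor, then luciferase luminescence with ONE-Glo.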
smiles,measurement,setting,value
NC1(c2ccc(NC(=O)c3ccnc(-c4cc(C(=O)O)ccn4)c3)cc2)CC1,Potency,[1],inactive
O=C(/C=C/c1ccccc1)O[C@@H]1[C@@H](CO)O[C@@](CO)(O[C@H]2O[C@H](CO)[C@@H](O)[C@H](O)[C@H]2O)[C@H]1O,Potency,[1],inactive
CC1=C2C(=O)C=C(CO)C2[C@H]2OC(=O)[C@H](C)[C@@H]2[C@@H](OC(=O)Cc2ccc(O)cc2)C1 (stereo partly drawn),Potency,[1],inactive
C=C1CC23CC1CCC2C12OC(=O)C(C)(C(O)C(O)C1O)C2C3C(=O)O (stereo not drawn),Potency,[1],inactive
CC1=C2C[C@@]3(C)C(CCC[C@@H]3C)C(O)C2(O)OC1=O (stereo partly drawn),Potency,[1],inactive
C[C@@H]1O[C@@H](O[C@@H]2[C@@H](O)[C@H](O[C@@H]3[C@@H](O)[C@@H](O)[C@H](O[C@H]4[C@H](OC(=O)[C@]56CCC(C)(C)C[C@H]5C5=CCC7[C@@]8(C)C[C@H](O)[C@H](O[C@@H]9O[C@H](C(=O)O)[C@@H](O)[C@H](O)[C@H]9O)[C@@](C)(CO)C8[C@H](O)C[C@@]7(C)[C@]5(C)C[C@H]6O)O[C@@H](CO)[C@@H]4O)O[C@H]3C)OC[C@H]2O)[C@H](O)[C@H](O)[C@H]1O (stereo partly drawn),redox activity (% of DA3003),[1],16.5% [at 11.5 µM] (inactive)
CC(C)=CCc1cc(O[C@@H]2O[C@H](CO[C@@H]3OC[C@](O)(CO)[C@H]3O)[C@@H](O)[C@H](O)[C@H]2O)ccc1O,Potency,[1],inactive
Oc1ccccc1-c1cc(-c2ccccc2F)[nH]n1,Potency,[1],inactive
CC(=O)c1c(C)cccc1O[C@@H]1O[C@H](CO)[C@@H](O)[C@H](O)[C@H]1O,Potency,[1],inactive
C/C=C1/[C@H](O[C@@H]2O[C@H](CO)[C@@H](O)[C@H](O)[C@H]2O)OC=C(C(=O)OC)[C@H]1CC(=O)OCCc1ccc(O)c(O)c1,Potency,[1],inactive
CCCC/C=C\CCCCCc1cc(=O)c2ccccc2n1C,Potency,[1],inactive
COc1cc(-c2ccc(O)cc2)c(OC)c(O)c1C1=CC(=O)OC1CC(=O)O (stereo not drawn),Potency,[1],inactive
CCCN1CCC[C@@H](c2cccc(S(C)(=O)=O)c2)C1,Potency,[1],inactive
CC1(C)Oc2ncnc(N)c2N=C1c1ccc(C2CCC(CC(=O)O)CC2)cc1 (stereo not drawn),Potency,[1],inactive
COc1ccnc(CCc2nc3ncccc3[nH]2)c1,Potency,[1],inactive
O=C(OCC(O)CO[C@@H]1O[C@H](C(=O)O)[C@@H](O)[C@H](O)[C@H]1O)c1ccccc1 (stereo partly drawn),Potency,[1],inactive
O=C(O)Cc1cn([C@@H]2O[C@H](CO)[C@@H](O)[C@H](O)[C@H]2O[C@@H]2O[C@H](CO)[C@@H](O)[C@H](O)[C@H]2O)c2ccccc12,Potency,[1],inactive
C/C=C/C=C/C=C/C(=O)OC1C=C2C(O)OC(=O)[C@]2(O)[C@@]2(C)CCCC(C)(C)[C@H]12 (stereo partly drawn),Potency,[1],inactive
Cc1c(F)cc(C(=O)NC2CC2)cc1-c1ccc(C(=O)NCC(C)(C)C)cn1,Potency,[1],inactive
CC(=O)OC1C(C)C2C(OC3OC(CO)C(O)C(O)C3O)OC=C(C(=O)O)C2C1OC(=O)c1ccccc1 (stereo not drawn),Potency,[1],inactive
O=C(OCC1=C[C@@H](O)[C@@H]2C=CO[C@@H](O[C@@H]3O[C@H](CO)[C@@H](O)[C@H](O)[C@H]3O)[C@H]12)c1ccc(O)cc1,Potency,[2],inactive
same,outcome,[3],inactive
same,Potency,[4],inactive
same,Potency,[5],inactive
same,outcome,[6],inactive
same,Potency,[7],inactive
same,max response,[8],-1.45% (inactive)
same,outcome,[9],inactive
same,Potency,[10],inactive
CC(=O)O[C@@H]1C[C@@H](C)[C@](O)(CCC2=CC(=O)OC2)[C@@]2(C)CCCC(C)(C)C12 (stereo partly drawn),Potency,[2],4.47 µM (active)
same,outcome,[3],inactive
same,Potency,[4],8.91 µM (active)
same,Potency,[5],2.82 µM (active)
same,outcome,[6],inactive
same,Potency,[7],3.98 µM (active)
same,max response,[8],-1.72% (inactive)
same,outcome,[9],inactive
same,Potency,[10],12.6 µM (active)
